# Measurements from ChEMBL document CHEMBL5606458, “ASAP - ZIKV NS2B-NS3 protease fluorescence single point” (2024).
# In all, about 2,700 compounds went through this assay and about 160 (5.9%) showed an effect of 50% or more. The sample as a whole holds a higher share of strong results than the screen did.
# Biological target: Nonstructural protein 3 (Zika virus) (UniProt A0A024AXB9)
# [1] = PRVABC59, Concentration 15.0 uM, Number of replicates 1.0
# [2] = PRVABC59, Concentration 50.0 uM, Number of replicates 1.0
# Chain of Nonstructural protein 3 (Zika virus) (A0A024AXB9 as listed by the source): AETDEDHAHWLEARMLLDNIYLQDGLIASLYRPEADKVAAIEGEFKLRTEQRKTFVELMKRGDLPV
structure (smiles),measurement,setting,value
O=C(NCCCSc1ccccc1)c1cc(Cl)ccc1NS(=O)(=O)c1ccc(Oc2ccccc2Cl)cc1,inhibition,[1],21.8%
N#C[C@@H](NC(=O)c1cc(Cl)ccc1NS(=O)(=O)c1ccc(Oc2ccccc2Cl)cc1)c1ccc(F)cc1,inhibition,[1],28.7%
Cc1cc(CO)c2cccc(Cc3ccccc3C(=O)N(c3ncccn3)S(=O)(=O)c3ccc(N)cc3)c2n1,inhibition,"PRVABC59, Concentration 49.95 uM, Number of replicates 2.0, Standard deviation 0.5295893128804832 %",2.68%
same,inhibition,"PRVABC59, Concentration 99.9 uM, Number of replicates 2.0, Standard deviation 0.15206043463069627 %",8.61%
Cc1cc(CO)c2cccc(Cc3cccc(C(=O)N(c4ncccn4)S(=O)(=O)c4ccc(N)cc4)c3)c2n1,inhibition,"PRVABC59, Concentration 49.95 uM, Number of replicates 2.0, Standard deviation 0.9333358068338657 %",1.86%
same,inhibition,"PRVABC59, Concentration 99.9 uM, Number of replicates 2.0, Standard deviation 0.5295896500552713 %",17.8%
Cc1cc(CO)c2cccc(CC(=O)N(c3ncccn3)S(=O)(=O)c3ccc(N)cc3)c2n1,inhibition,"PRVABC59, Concentration 49.95 uM, Number of replicates 2.0, Standard deviation 0.08143445481880901 %",93.4%
same,inhibition,"PRVABC59, Concentration 99.9 uM, Number of replicates 2.0, Standard deviation 0.09670172922339526 %",93.5%
c1ccn2c(CNCC3CCOCC3)nnc2c1,inhibition,"PRVABC59, Concentration 49.5 uM, Number of replicates 2.0, Standard deviation 1.8796463523944162 %",-1.69%
same,inhibition,"PRVABC59, Concentration 99.01 uM, Number of replicates 2.0, Standard deviation 2.0631141970669455 %",-2.09%
same,inhibition,"PRVABC59, Concentration 198.0 uM, Number of replicates 2.0, Standard deviation 1.9030296768293513 %",-4.01%
Cc1cc(Br)ccc1CNC(=O)c1cc(Cl)ccc1NS(=O)(=O)c1ccc(Oc2ccccc2Cl)cc1,inhibition,[1],27.2%
O=C(Nc1ccc(SC(F)(F)F)cc1)c1cc(Cl)ccc1NS(=O)(=O)c1ccc(Oc2ccccc2Cl)cc1,inhibition,[1],45.3%
O=C(Nc1ccccc1Sc1ccccc1)c1cc(Cl)ccc1NS(=O)(=O)c1ccc(Oc2ccccc2Cl)cc1,inhibition,[1],25.8%
O=C(NCc1nc(-c2ccccn2)no1)c1cc(Cl)ccc1NS(=O)(=O)c1ccc(Oc2ccccc2Cl)cc1,inhibition,[1],54%
CNC(=O)c1ccccc1NC(=O)c1cc(Cl)ccc1NS(=O)(=O)c1ccc(Oc2ccccc2Cl)cc1,inhibition,[1],12.1%
O=C(Nc1ccc(OC(F)F)cc1)c1cc(Cl)ccc1NS(=O)(=O)c1ccc(Oc2ccccc2Cl)cc1,inhibition,[1],57.7%
O=C(NCc1ccc(-c2ccccn2)cc1)c1cc(Cl)ccc1NS(=O)(=O)c1ccc(Oc2ccccc2Cl)cc1,inhibition,[1],31.7%
COc1c(Cl)cccc1NC(=O)c1cc(Cl)ccc1NS(=O)(=O)c1ccc(Oc2ccccc2Cl)cc1,inhibition,[1],38.1%
COc1ccc(NC(C)=O)cc1NC(=O)c1cc(Cl)ccc1NS(=O)(=O)c1ccc(Oc2ccccc2Cl)cc1,inhibition,[1],55%
COc1cc(NC(=O)c2cc(Cl)ccc2NS(=O)(=O)c2ccc(Oc3ccccc3Cl)cc2)c(Cl)cc1Cl,inhibition,[1],35%
O=C(NCCc1nc(-c2ccc(Cl)cc2)no1)c1cc(Cl)ccc1NS(=O)(=O)c1ccc(Oc2ccccc2Cl)cc1,inhibition,[1],20.2%
O=C(Nc1ccc(C(F)(F)F)cc1)c1cc(Cl)ccc1NS(=O)(=O)c1ccc(Oc2ccccc2Cl)cc1,inhibition,[1],26.8%
O=C(Nc1ccccc1Cc1ccccc1)c1cc(Cl)ccc1NS(=O)(=O)c1ccc(Oc2ccccc2Cl)cc1,inhibition,[1],55.2%
CN1C(=O)c2ccc(NC(=O)C3CCN(c4ccc(C=O)cc4)CC3)cc2C1=O,inhibition,[2],28.5%
c1ccc2[nH]c(CC3CCN(c4ncnc5[nH]ccc45)CC3)nc2c1,inhibition,"PRVABC59, Concentration 49.5 uM, Number of replicates 2.0, Standard deviation 0.8729323765409018 %",-3.7%
same,inhibition,"PRVABC59, Concentration 99.01 uM, Number of replicates 2.0, Standard deviation 2.6991147561762485 %",1.52%
same,inhibition,"PRVABC59, Concentration 198.0 uM, Number of replicates 2.0, Standard deviation 4.214592802372255 %",7.18%
CC(CNC(=O)c1cc(Cl)ccc1NS(=O)(=O)c1ccc(Oc2ccccc2Cl)cc1)(c1ccccc1)c1ccccc1,inhibition,[1],31.7%
COc1cccc(CCNC(=O)c2cc(Cl)ccc2NS(=O)(=O)c2ccc(Oc3ccccc3Cl)cc2)c1,inhibition,[1],27.6%
O=C(c1cc(Cl)ccc1NS(=O)(=O)c1ccc(Oc2ccccc2Cl)cc1)N1CCN(c2ccccc2O)CC1,inhibition,[1],-1.02%
C[C@@H](c1ccccc1)N(Cc1ccncc1)C(=O)C1CCN(c2ccc(C=O)cc2)CC1,inhibition,[2],21.5%
O=C(Nc1cc(Cl)c(F)cc1F)c1cc(Cl)ccc1NS(=O)(=O)c1ccc(Oc2ccccc2Cl)cc1,inhibition,[1],26.5%
O=C(c1cc(Cl)ccc1NS(=O)(=O)c1ccc(Oc2ccccc2Cl)cc1)N1CCN(CCc2ccncc2)CC1,inhibition,[1],6.55%
O=C(Nc1cccc(N2CCOCC2)c1)c1cc(Cl)ccc1NS(=O)(=O)c1ccc(Oc2ccccc2Cl)cc1,inhibition,[1],66.3%
O=C(c1cc(Cl)ccc1NS(=O)(=O)c1ccc(Oc2ccccc2Cl)cc1)N1CCCN(CCCc2ccccc2)CC1,inhibition,[1],11.4%
O=C(Nc1ccc2scnc2c1)c1cc(Cl)ccc1NS(=O)(=O)c1ccc(Oc2ccccc2Cl)cc1,inhibition,[1],71.2%
O=C(Nc1ccc(Cl)c(Cl)c1)c1cc(Cl)ccc1NS(=O)(=O)c1ccc(Oc2ccccc2Cl)cc1,inhibition,[1],37.7%
O=C(Nc1ccc(I)cc1F)c1cc(Cl)ccc1NS(=O)(=O)c1ccc(Oc2ccccc2Cl)cc1,inhibition,[1],67.5%
C[C@H](NC(=O)c1cc(Cl)ccc1NS(=O)(=O)c1ccc(Oc2ccccc2Cl)cc1)c1ccc(N2CCOCC2)cc1,inhibition,[1],18.7%
Cc1cc(I)ccc1NC(=O)c1cc(Cl)ccc1NS(=O)(=O)c1ccc(Oc2ccccc2Cl)cc1,inhibition,[1],20.7%
O=C(c1cc(Cl)ccc1NS(=O)(=O)c1ccc(Oc2ccccc2Cl)cc1)N1CCN(CCc2ccccc2)CC1,inhibition,[1],53.5%
O=C(Nc1ccc(Br)nc1)c1cc(Cl)ccc1NS(=O)(=O)c1ccc(Oc2ccccc2Cl)cc1,inhibition,[1],35.2%
O=C(Nc1ccc(N2CCOCC2=O)cc1)c1cc(Cl)ccc1NS(=O)(=O)c1ccc(Oc2ccccc2Cl)cc1,inhibition,[1],48.5%
O=C(c1cc(Cl)ccc1NS(=O)(=O)c1ccc(Oc2ccccc2Cl)cc1)N1CCC(N2CCCC2=O)CC1,inhibition,[1],-2.59%
Cn1ccc(CN2CC[C@H](c3c[nH]c4ccccc34)C2)cc1=O,inhibition,"PRVABC59, Concentration 49.5 uM, Number of replicates 2.0, Standard deviation 0.9869168424646743 %",2.74%
same,inhibition,"PRVABC59, Concentration 99.01 uM, Number of replicates 2.0, Standard deviation 1.3893738957347146 %",5.37%
same,inhibition,"PRVABC59, Concentration 198.0 uM, Number of replicates 2.0, Standard deviation 1.456023236095902 %",9.72%
O=C(c1cc(Cl)ccc1NS(=O)(=O)c1ccc(Oc2ccccc2Cl)cc1)N1CCN(Cc2cc(F)ccc2F)CC1,inhibition,[1],17.7%
COc1cc(CNC(=O)c2cc(Cl)ccc2NS(=O)(=O)c2ccc(Oc3ccccc3Cl)cc2)cc(OC)c1OC,inhibition,[1],19.3%
O=Cc1ccc(N2CCC(C(=O)Nc3cccc(Br)c3)CC2)cc1,inhibition,[2],23.9%
O=C(Nc1cccnc1Br)c1cc(Cl)ccc1NS(=O)(=O)c1ccc(Oc2ccccc2Cl)cc1,inhibition,[1],23%
O=C(Nc1ccc(-c2ccccc2)cc1)c1cc(Cl)ccc1NS(=O)(=O)c1ccc(Oc2ccccc2Cl)cc1,inhibition,[1],26.5%
O=C(Nc1cc(F)c(Br)c(F)c1)c1cc(Cl)ccc1NS(=O)(=O)c1ccc(Oc2ccccc2Cl)cc1,inhibition,[1],23.4%
O=C(Nc1cc(Cl)c(F)c(Cl)c1)c1cc(Cl)ccc1NS(=O)(=O)c1ccc(Oc2ccccc2Cl)cc1,inhibition,[1],24.3%
O=C(NCc1ccc(-c2cccs2)cc1)c1cc(Cl)ccc1NS(=O)(=O)c1ccc(Oc2ccccc2Cl)cc1,inhibition,[1],28.5%
O=C(NCc1noc(-c2cccs2)n1)c1cc(Cl)ccc1NS(=O)(=O)c1ccc(Oc2ccccc2Cl)cc1,inhibition,[1],51.9%
O=C(Nc1cc(Cl)c(O)c(Cl)c1)c1cc(Cl)ccc1NS(=O)(=O)c1ccc(Oc2ccccc2Cl)cc1,inhibition,[1],84.9%
O=C(Nc1ccccc1Oc1ccccc1)c1cc(Cl)ccc1NS(=O)(=O)c1ccc(Oc2ccccc2Cl)cc1,inhibition,[1],54.2%
O=C(Nc1ccccc1-c1ccccc1)c1cc(Cl)ccc1NS(=O)(=O)c1ccc(Oc2ccccc2Cl)cc1,inhibition,[1],36.2%
O=C(Nc1ccccc1I)c1cc(Cl)ccc1NS(=O)(=O)c1ccc(Oc2ccccc2Cl)cc1,inhibition,[1],26.7%
O=C(NCc1noc(-c2ccco2)n1)c1cc(Cl)ccc1NS(=O)(=O)c1ccc(Oc2ccccc2Cl)cc1,inhibition,[1],48.1%
O=C(Nc1ccc(-c2ccccn2)cc1)c1cc(Cl)ccc1NS(=O)(=O)c1ccc(Oc2ccccc2Cl)cc1,inhibition,[1],58.7%
